BAZ2B inh: BAZ2B (human) inhibition; Potency, µM (top dose mostly 114 µM), for the others: at the highest dose activity change, negative = inhibition, most hits filed as inhibitors; hit rate 4.4% among 360,000; AlphaScreen BAZ2B-H3K14Ac peptide displacement; Q9UIF8; note: % is set by controls: 0 for no effect and ±100 for the full control effect; nearly all actives have a fitted effect of over 60% in size
Target sequence (Q9UIF8 whole entry, looked up): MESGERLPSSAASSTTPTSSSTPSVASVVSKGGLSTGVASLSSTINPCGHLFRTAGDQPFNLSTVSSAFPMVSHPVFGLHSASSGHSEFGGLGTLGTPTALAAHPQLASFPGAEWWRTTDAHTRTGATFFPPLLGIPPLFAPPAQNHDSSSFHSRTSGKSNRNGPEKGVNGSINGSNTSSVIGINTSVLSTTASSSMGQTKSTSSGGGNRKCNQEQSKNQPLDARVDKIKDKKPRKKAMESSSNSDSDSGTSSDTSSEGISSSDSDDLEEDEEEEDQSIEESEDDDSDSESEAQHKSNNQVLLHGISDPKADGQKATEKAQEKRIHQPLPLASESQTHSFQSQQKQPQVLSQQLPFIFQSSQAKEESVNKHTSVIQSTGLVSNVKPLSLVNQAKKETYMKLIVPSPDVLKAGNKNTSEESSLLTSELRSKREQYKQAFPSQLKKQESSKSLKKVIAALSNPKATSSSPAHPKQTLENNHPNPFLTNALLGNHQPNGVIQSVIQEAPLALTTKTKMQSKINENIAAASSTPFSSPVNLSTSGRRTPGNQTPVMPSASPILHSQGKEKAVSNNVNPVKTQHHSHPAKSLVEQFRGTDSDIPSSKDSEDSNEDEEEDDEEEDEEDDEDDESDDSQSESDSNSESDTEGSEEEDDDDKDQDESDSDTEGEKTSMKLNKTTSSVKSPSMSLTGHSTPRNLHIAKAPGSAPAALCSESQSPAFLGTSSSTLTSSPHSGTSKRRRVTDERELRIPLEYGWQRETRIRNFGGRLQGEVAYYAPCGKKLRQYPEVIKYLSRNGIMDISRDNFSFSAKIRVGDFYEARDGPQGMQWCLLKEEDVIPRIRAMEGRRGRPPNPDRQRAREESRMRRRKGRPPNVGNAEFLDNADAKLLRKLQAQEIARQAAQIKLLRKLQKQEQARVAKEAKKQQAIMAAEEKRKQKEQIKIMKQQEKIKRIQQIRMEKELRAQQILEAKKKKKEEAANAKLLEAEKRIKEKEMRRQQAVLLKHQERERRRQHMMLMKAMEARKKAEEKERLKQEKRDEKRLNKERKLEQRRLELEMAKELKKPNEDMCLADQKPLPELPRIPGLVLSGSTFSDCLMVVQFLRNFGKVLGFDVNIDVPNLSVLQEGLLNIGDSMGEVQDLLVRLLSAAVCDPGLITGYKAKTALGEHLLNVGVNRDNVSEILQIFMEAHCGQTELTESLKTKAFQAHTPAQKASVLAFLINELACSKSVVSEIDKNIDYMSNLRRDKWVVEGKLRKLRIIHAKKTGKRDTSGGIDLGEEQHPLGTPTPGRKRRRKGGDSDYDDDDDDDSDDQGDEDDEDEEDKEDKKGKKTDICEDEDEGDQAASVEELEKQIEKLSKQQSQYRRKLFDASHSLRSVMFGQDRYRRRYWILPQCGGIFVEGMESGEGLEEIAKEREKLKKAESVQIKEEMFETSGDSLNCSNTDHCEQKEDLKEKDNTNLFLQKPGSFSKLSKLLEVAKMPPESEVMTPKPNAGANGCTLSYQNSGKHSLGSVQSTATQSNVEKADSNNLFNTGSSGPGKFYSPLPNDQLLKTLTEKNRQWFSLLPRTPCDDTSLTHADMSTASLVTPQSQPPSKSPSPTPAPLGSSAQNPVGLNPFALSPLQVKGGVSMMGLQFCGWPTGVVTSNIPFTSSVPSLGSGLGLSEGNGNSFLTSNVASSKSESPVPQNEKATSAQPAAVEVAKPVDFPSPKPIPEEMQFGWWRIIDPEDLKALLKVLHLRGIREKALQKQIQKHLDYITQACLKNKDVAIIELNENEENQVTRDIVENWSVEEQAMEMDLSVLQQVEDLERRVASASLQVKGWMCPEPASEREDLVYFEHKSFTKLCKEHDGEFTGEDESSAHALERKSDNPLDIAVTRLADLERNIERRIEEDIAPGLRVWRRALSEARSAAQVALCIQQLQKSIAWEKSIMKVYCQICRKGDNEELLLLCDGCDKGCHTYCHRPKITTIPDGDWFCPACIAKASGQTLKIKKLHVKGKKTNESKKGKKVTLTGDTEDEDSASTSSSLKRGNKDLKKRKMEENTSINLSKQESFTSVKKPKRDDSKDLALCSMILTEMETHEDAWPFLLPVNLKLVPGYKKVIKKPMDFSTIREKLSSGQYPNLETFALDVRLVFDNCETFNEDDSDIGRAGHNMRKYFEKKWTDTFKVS
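AlphaScreen displacement: compounds (up to 110uM) incubated 30 min at room temperature with a preformed 50 nM BAZ2B/50 nM biotinylated H3K14Ac peptide complex in PBS pH 7.4 with Tween-20. Donor and acceptor beads at 10 ug/mL final added, 20 min light-protected before reading.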
Sfp inh: blocks B. subtilis Sfp PPTase activity; Biochemical Sfp PPTase activity, qHTS; Potency, µM, inactives show largest response in the series, negative = inhibition, hits mostly inhibitors; hit rate 3.5% among 310,000;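 note: the enzyme is Sfp with the accession as filed and its product quenches rhodamine fluorescence; 0% = enzyme reaction without inhibitor and -100% = no enzyme wells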
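Compounds were incubated with enzyme (final 15 nM) for 15 min at room temperature before substrate addition started the reaction. Fluorescence at 525 nm excitation, 598 nm emission was recorded immediately and after 30 minutes.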
HP1b chromo inh: inhibitors of HP1-beta chromodomain binding to methylated histone tails | AlphaScreen HP1-beta / biotin-H3K9me3 peptide binding | Potency, µM (highest dose often 114 µM), for the others: at the highest dose activity change, negative = inhibition, most hits filed as inhibitors | hit rate 0.56% among 390,000 | AID 540317; note: nearly all actives have a fitted effect of over 70% in size
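Compound inhibition of the preformed complex between 50 nM HP1-beta and 50 nM biotinylated H3K9me3 peptide was read by AlphaScreen. Buffer was PBS pH 7.4 with 0.01% Tween-20. Incubations ran 30 min at room temperature, with 10 ug/mL donor/acceptor beads.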
G9a block: blocks human histone lysine methyltransferase G9a; Potency, µM (doses to about 102 µM), inactives show at the top dose activity, negative = inhibition, actives largely listed as inhibitors; Q96KQ7; hit rate 8.8% among 350,000; G9a H3K9 monomethylation, AlphaScreen, 2 h; AID 504332; note: % is set by controls: 0 for no effect and ±100 for the full control effect; nearly all actives have a fitted effect of over 75% in size
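Signal arises when biotinylated H3K9 peptide, once monomethylated, bridges streptavidin donor and antibody-captured acceptor beads. Enzyme at 20 nM was preincubated 15 min with test compounds; peptide 500 nM and SAM 20 uM then reacted for 2 h.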
JMJD2A Tudor: inhibitors of human JMJD2A Tudor domain. AlphaScreen JMJD2A-Tudor / H3K4me3 peptide binding. O75164. Potency, µM (highest dose often 114 µM), inactives show at the top dose activity change, negative = inhibition, hits mostly inhibitors. AID 504339. hit rate 4.4% among 390,000; note: % is set by controls: 0 for no effect and ±100 for the full control effect; nearly all actives have a fitted effect of over 50% in size
Numbers without * were called inactive; ? = inconclusive; . = not tested or not shown; [ ] = another dose, or the depositor's remark. Most compounds without a hit are left out; they make up all but 12% or so of the library. Calls come from the whole dose curve; as a rule, active = well fitted curve in the direction sought with a large enough effect; inconclusive = small, poorly fitted or top-dose-only effect, or another doubt; inactive = no such curve, though single readings can be large; an effect the other way counts as inactive or inconclusive. Potency is the fitted concentration of half-maximal effect.

SMILES	BAZ2B inh	Sfp inh	HP1b chromo inh	G9a block	JMJD2A Tudor
COc1cc(OC)cc(-c2n[nH]c(=S)n2-c2cc(OC)ccc2OC)c1	-1%	-2%	20%	?	7.9µM*
CC(Sc1nnc(-c2cccnc2)n1N)C(=O)NCCC1=CCCCC1 (configuration not stated)	7%	.	8%	56µM*	-12%
COc1ccc(N2CCN(CCCn3c(=S)[nH]c4ccccc4c3=O)CC2)cc1	28µM*	2%	27%	7%	?
CCOC(=O)CSc1ccc2nnc(-c3cccs3)n2n1	5%	-5%	39%	10µM*	-35%
CCCn1c(N2CCN(CC(=O)c3c(C)n(C)c4ccccc34)CC2)nc2c1c(=O)[nH]c(=O)n2C	1%	-3%	7%	-37%	-14%
C=CCN(CC=C)CC(O)CN(c1cc([N+](=O)[O-])ccc1OC)S(=O)(=O)c1ccccc1 (configuration not stated)	-2%	79µM*	3%	25%[59 µM]	-24%
CC(C)=NOc1cc(NC(=O)CCl)cc([N+](=O)[O-])c1	-11%	-21%	42%	56µM*	-12%
CCN1C(=O)/C(=C2\C=Cc3ccccc3N2CC)SC1=S	8.9µM*	-29%	3.2µM*	?	2.8µM*
CC(C)=NNc1ncnc2nc[nH]c12	.	.	34%	.	25µM*
CCC(C)[C@H](NC(=O)NCCC1=CCCCC1)C(=O)OC (some centres not stated)	-2%	3%	0%	?	-7%
CC1CCC(C(C)C)C(OCC(O)C[N+]2(C)CCCCC2)C1 (configuration not stated)	-29%	-4%	?	50µM*	-11%
Cn1cc(S(=O)(=O)N2CCCCC2)cc1C(=O)N1CCN(c2ccccc2F)CC1	-14%	.	17%[57 µM]	7%[59 µM]	-23%
CCOC(=O)C1(Cc2cccc(OC)c2)CCCN(C(=O)CNC(C)=O)C1 (configuration not stated)	7%	24%	40%	2%[0.501 µM]	-8%
CCOc1ccccc1NC(=O)CN1C(=O)COc2ccc(S(=O)(=O)Nc3ccccc3)cc21	-36%	.	20%	-25%[59 µM]	-14%
S=c1[nH]nc(COc2ccccc2)n1/N=C/c1ccc(Br)s1	-38%	-11%	-33%	7.9µM*	56µM*
O=c1[nH]cnc2c1ncn2C1OC(CO)C(O)C1O (configuration not stated)	.	?	3%	23%[59 µM]	-8%
Clc1ccc(Cl)c(OCCCCN2CCCCC2)c1	?	-1%	?	8.9µM*	32µM*
COc1ccc(S(=O)(=O)Cc2ccc(C(=O)NCc3ccccc3OC)o2)cc1	-11%	28%	24%[57 µM]	21%	-18%
Cc1ccc(C)c(Cn2c(=O)n(-c3ccc(F)cc3)c(=O)c3sc4ccccc4c32)c1	-2%	.	32%	-3%[59 µM]	-11%
CC(=O)C(=Nc1ccc(Cl)cc1Cl)NNc1cccc(Cl)c1	14µM*	3%	?	?	56µM*
Cn1nnnc1SCC1=C(C(=O)O)N2C(=O)C(NC(=O)C(OC=O)c3ccccc3)C2SC1 (configuration not stated)	.	-73%	.	-34%[2.33 µM]	.
C=CCNC(=S)NNC(=O)c1ccco1	-35%	4%	43%	-23%	-5%
O=C(O)CCCCCNC(=O)C(=O)C1C(=O)Nc2ccccc21 (configuration not stated)	?	-5%	61%	25µM*	-4%[11.4 µM]
CCn1c(C)cc(/C=C2/SC(=S)N(CC(=O)O)C2=O)c1C	-32%	-6%	1%	50µM*	-31%
CCc1sc(C(C2C(=O)CC(C)(C)CC2=O)C2C(=O)CC(C)(C)CC2=O)cc1[N+](=O)[O-]	?	11µM*	35%	.	-12%
SMILES	BAZ2B inh	Sfp inh	HP1b chromo inh	G9a block	JMJD2A Tudor
Cc1cccc(C)c1NC(=O)C1c2cccc[n+]2CC(=O)N1Cc1ccc2c(c1)OCO2 (configuration not stated)	-4%	-8%	29%	8.9µM*	-16%
Cc1ccc(S(=O)(=O)c2cn(CC(=O)Nc3ccc4c(c3)OCO4)c3ccccc3c2=O)cc1C	-16%	.	-6%	?	-15%
COc1cccc(OC)c1C(=O)NC(C)CCc1ccccc1 (configuration not stated)	2%	16%	13%	-9%[0.501 µM]	-10%
CC(C)CN(C(=O)/C=C/c1nc2ccccc2s1)C1CCS(=O)(=O)C1 (configuration not stated)	3%	.	0%	56µM*	-21%
CCCCn1c(-c2ccco2)nc2ccccc2c1=O	-22%	-24%	49%	50µM*	5%
CCOC(=O)C1CCCN(C(=O)c2[nH]c3ccccc3c2Sc2ccc(Cl)cc2)C1 (configuration not stated)	?	.	22%	8.9µM*	-33%
CS(=O)(=O)N1CCC(C(=O)Nc2ccc(F)cc2F)CC1	0%	-3%	22%	20%[59 µM]	-4%
Cc1cccc(/C=N/n2c(-c3ccccc3)n[nH]c2=S)c1O	?	79µM*	50µM*	1.3µM*	22µM*
CC(C)Oc1ccc(CNC(=O)C2CCN(Cc3cc4ccccc4n3Cc3ccccc3)CC2)cc1	-13%	.	19%	-1%[59 µM]	-24%
COc1ccc2c(c1)cc(CNc1ccc(OC)c(OC)c1)c(=O)n2CC(=O)Nc1ccccc1C	-15%	.	43%	?	-2%
CCN1CCN(C(=O)c2ccc(Cl)c(S(=O)(=O)N(C)c3ccccc3)c2)CC1	-1%	.	14%	18µM*	-9%
Cc1ccc(S(=O)(=O)c2nnn3c2nc(NCCc2ccccc2)c2sccc23)cc1	-17%	.	29%	-24%[59 µM]	-12%

Assay outcomes: PubChem, National Center for Advancing Translational Sciences (NCATS)
